This passage reports outcome and AC50 results from PubChem BioAssay (EPA / NIEHS).

Calls of active or inactive are those of the source. The calls were made as follows: active = hit-call score of the fitted dose curve at least 0.9, where 1 is the maximum; inactive = score below 0.9.

Test [1] can be described thus: ATG_GLI_CIS: Attagene CIS-FACTORIAL HepG2 Assay for human Zinc Finger Protein GLI1 (AID 2282945). As to conditions: HepG2, Attagene cis-factorial reporter mRNA, GLI element; actives raise or lower the signal. An outline of the steps:
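HepG2 cells transiently transfected with cis-promoter multiplexed reporter units report endogenous transcription factor activity. After 24 h chemical exposure, reporter mRNA was quantified by RT-PCR, 6-FAM labelling, HpaI digestion and capillary electrophoresis, with bidirectional fitting against DMSO.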

The nature of test [2]: ATG_ISRE_CIS: Attagene CIS-FACTORIAL HepG2 Assay for human Interferon Regulatory Factor 1 (IRF1) binding to an Interferon-Stimulated Response Element (ISRE) (AID 2282948). Particulars: HepG2 ISRE cis-reporter (Attagene), mRNA transcription readout; actives raise or lower the signal. An outline of the steps: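 Quantitation relies on labelled RT-PCR fragments separated by capillary electrophoresis. Human HepG2 cells bearing cis-promoter reporter constructs were treated 24 h; DMSO served as baseline for bidirectional fitting.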

The nature of test [3]: ATG_M_32_CIS: Attagene CIS-FACTORIAL HepG2 Assay for M32 Transcription Factor (Internal Marker) (AID 2282949).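 Also: background control marker of the multiplexed CIS panel rather than a real target.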 Particulars: HepG2 Attagene cis-factorial M32 reporter, mRNA; actives raise or lower the signal. An outline of the steps:
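Fluorescent capillary electrophoresis peaks of HpaI-digested, FAM-labelled RT-PCR reporter products give the signal. Source: transiently transfected human liver HepG2 cells, 24 h after chemical dosing; bidirectional fitting against DMSO.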

Test [4] is described as follows: ATG_M_06_CIS: Attagene CIS-FACTORIAL HepG2 Assay for M06 Transcription Factor (Internal Marker) (AID 2282950). As to conditions: HepG2 Attagene CIS-FACTORIAL M06 internal marker reporter; actives raise or lower the signal. An outline of the steps:
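Terse: HepG2, transient MRTU transfection (FuGene 6), 24 h dosing; total RNA, oligo(dT) RT, PCR, FAM label, HpaI cut, capillary electrophoresis; bidirectional fit vs DMSO baseline; background-control endpoint.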

In test [5] the target is Hypoxia-inducible factor 1-alpha (Homo sapiens) (UniProt Q16665). As to the kind of experiment: ATG_HIF1a_CIS: Attagene CIS-FACTORIAL HepG2 Assay for human Hypoxia Inducible Factor 1 (HIF1A) (AID 2282951). Particulars: HepG2 Attagene cis-factorial HIF1a reporter transcription; actives raise or lower the signal. An outline of the steps: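 Activity is fitted in both directions relative to DMSO. Reporter transcripts are read by RT-PCR, fluorescent primer extension and capillary electrophoresis after 24 h chemical treatment. The cells are HepG2 carrying transiently transfected cis-element-driven reporter units responding to endogenous factors.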
Chain of Hypoxia-inducible factor 1-alpha (Homo sapiens) (Q16665 whole entry, looked up): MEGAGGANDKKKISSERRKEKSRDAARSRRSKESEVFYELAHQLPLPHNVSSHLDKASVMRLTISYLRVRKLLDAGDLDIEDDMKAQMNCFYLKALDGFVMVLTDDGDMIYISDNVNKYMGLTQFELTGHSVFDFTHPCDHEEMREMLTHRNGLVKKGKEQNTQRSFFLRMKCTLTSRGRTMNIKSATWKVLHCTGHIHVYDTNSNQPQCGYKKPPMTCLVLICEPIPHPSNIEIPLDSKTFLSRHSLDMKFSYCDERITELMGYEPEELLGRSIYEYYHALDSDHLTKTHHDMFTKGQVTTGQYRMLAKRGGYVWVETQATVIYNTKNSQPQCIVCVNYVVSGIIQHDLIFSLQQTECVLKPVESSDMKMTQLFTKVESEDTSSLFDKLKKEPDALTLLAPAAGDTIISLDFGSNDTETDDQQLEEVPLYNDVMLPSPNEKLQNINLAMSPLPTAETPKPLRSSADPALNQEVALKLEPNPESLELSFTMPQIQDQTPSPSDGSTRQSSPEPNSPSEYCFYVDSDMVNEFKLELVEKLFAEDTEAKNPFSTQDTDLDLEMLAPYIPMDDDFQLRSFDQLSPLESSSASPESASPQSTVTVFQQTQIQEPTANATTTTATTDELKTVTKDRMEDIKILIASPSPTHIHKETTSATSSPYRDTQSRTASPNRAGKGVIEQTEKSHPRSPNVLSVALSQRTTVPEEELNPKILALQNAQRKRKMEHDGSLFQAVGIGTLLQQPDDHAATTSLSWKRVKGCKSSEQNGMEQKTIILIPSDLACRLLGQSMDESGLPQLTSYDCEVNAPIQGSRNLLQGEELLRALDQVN

For test [6], the target named is Hepatocyte nuclear factor 6 (Homo sapiens) (UniProt Q9UBC0). As to the kind of experiment: ATG_HNF6_CIS: Attagene CIS-FACTORIAL HepG2 Assay for human Hepatocyte Nuclear Factor 6 (HNF6) (AID 2282952). Particulars: HepG2 Attagene cis-factorial HNF6 reporter transcription; actives raise or lower the signal. An outline of the steps:
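HepG2 cells transiently transfected with cis-element-driven multiple reporter transcription units, dosed 24 h; reporter mRNA quantified by RT-PCR, FAM primer extension, HpaI digestion and capillary electrophoresis; bidirectional fit versus DMSO baseline.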

The target of test [7] is Heat shock factor protein 1 (Homo sapiens) (UniProt Q00613). As to the kind of experiment: ATG_HSE_CIS: Attagene CIS-FACTORIAL HepG2 Assay for human Heat Shock Transcription Factor 1 (HSE) (AID 2282953). As to conditions: HepG2 HSE cis-reporter, Attagene RNA transcription; actives raise or lower the signal. An outline of the steps: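 Read-out: fluorescence of reporter-specific RT-PCR fragments separated by capillary electrophoresis. HepG2 carrying transfected cis-element reporter units; 24 h dosing; activity fitted in both directions relative to DMSO baseline.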
Chain of Heat shock factor protein 1 (Homo sapiens) (Q00613 whole entry, looked up, the tested form may be a part): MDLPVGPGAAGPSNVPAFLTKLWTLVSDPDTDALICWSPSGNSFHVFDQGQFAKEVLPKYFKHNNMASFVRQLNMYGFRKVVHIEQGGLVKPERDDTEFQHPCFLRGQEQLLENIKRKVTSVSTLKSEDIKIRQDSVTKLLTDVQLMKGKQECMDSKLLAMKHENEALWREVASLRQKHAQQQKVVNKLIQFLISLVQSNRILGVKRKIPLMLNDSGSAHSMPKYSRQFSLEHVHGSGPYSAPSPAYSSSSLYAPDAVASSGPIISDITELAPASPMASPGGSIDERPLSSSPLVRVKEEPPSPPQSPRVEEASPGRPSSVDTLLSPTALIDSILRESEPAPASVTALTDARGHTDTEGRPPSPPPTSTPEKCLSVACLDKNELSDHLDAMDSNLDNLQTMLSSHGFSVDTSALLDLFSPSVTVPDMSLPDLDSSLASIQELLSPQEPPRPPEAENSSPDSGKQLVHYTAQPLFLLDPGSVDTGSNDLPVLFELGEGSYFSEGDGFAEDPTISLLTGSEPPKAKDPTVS

The nature of test [8]: ATG_MRE_CIS: Attagene CIS-FACTORIAL HepG2 Assay for human Metal Responsive Element (MRE) (AID 2282954). Particulars: HepG2 MRE cis-reporter transcription, Attagene multiplex; actives raise or lower the signal. An outline of the steps: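 Step one: transfect HepG2 with cis-regulated reporter units. Step two: dose 24 h. Step three: isolate RNA, RT-PCR, 6-FAM label, HpaI digest, capillary electrophoresis. Fit bidirectionally to DMSO.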

Chain of Hepatocyte nuclear factor 6 (Homo sapiens) (Q9UBC0 whole entry, looked up): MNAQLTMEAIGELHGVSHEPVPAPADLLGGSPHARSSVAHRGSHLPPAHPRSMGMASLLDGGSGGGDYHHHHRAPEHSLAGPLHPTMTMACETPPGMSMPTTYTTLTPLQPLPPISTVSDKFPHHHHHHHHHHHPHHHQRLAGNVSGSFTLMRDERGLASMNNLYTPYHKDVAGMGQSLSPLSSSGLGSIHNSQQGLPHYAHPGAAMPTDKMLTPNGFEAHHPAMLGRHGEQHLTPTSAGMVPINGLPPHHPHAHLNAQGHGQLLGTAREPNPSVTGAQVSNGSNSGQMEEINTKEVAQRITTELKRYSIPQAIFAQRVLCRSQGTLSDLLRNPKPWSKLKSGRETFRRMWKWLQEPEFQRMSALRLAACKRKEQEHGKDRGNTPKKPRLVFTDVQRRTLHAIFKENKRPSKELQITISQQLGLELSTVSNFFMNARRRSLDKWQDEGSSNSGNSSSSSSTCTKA

Consider `CCCCCCCCCCO[C@@H]1O[C@H](CO)[C@@H](O)[C@H](O)[C@H]1O`, for which the result in test [1], in test [2], in test [3], in test [4], in test [5] and in test [6] was inactive. Further, the compound was classed as inactive in test [7] and in test [8].

For the compound `CN(C)C`, the compound was classed as inactive in test [1], in test [2], in test [3], in test [4], in test [5] and in test [6]. The compound was called inactive in test [7] and in test [8].

With `CC(=O)OCC=C(C)CCC=C(C)CCC=C(C)C`, the AC50 (as a rule, the concentration at which the activity in the assay is half-maximal) in test [1] is 164 µM (active); in test [2], 147 µM (active); in test [7], 72.3 µM (active); in test [8], 100 µM (active). Moreover, the call in test [3], in test [4], in test [5] and in test [6] was inactive.

For the compound `COc1cc(OC)c2ccc(=O)oc2c1`, the outcome in test [1], in test [2], in test [3], in test [4], in test [5] and in test [6] was inactive. Besides, the result in test [7] and in test [8] was inactive.

As for `COc1ccccc1NC(=O)CC(C)=O`, the outcome in test [1], in test [2], in test [3], in test [4], in test [5] and in test [6] was inactive. Besides, the call in test [7] and in test [8] was inactive.

Take `OCC=Cc1ccccc1`: the compound was called inactive in test [1], in test [2], in test [3], in test [4], in test [5] and in test [6]. Also, the compound was called inactive in test [7] and in test [8].

For `CC(=O)OC(C)(C)C1CC=C(C)CC1` (stereo not given), the compound was called inactive in test [1], in test [2], in test [3], in test [4], in test [5] and in test [6]. Also, the outcome in test [7] and in test [8] was inactive.

Take `CCC(C)COC(=O)CC(C)C` (stereo not given): the call in test [1], in test [2], in test [3], in test [4], in test [5] and in test [6] was inactive. Also, the result in test [7] and in test [8] was inactive.

As to `COC(=O)C(C)Oc1ccc(Oc2ncc(C(F)(F)F)cc2Cl)cc1` (stereo not given), the result in test [1], in test [2], in test [3], in test [4], in test [5] and in test [6] was inactive. The call in test [7] was inactive. Further, the AC50 in test [8] was 100 µM (active).

In the case of `OC[C@@H](O)[C@H](O)[C@@H](O)[C@@H](O)CO`, the result in test [1], in test [2], in test [3], in test [4], in test [5] and in test [6] was inactive. Further, the result in test [7] and in test [8] was inactive.

On to `CC(C)=CC(=O)O`, for which the compound was called inactive in test [1], in test [2], in test [3], in test [4], in test [5] and in test [6]. In addition, the compound was called inactive in test [7] and in test [8].

For the compound `CCO[Si](CC)(OCC)OCC`, the result in test [1], in test [2], in test [3], in test [4], in test [5] and in test [6] was inactive. For the same compound, the result in test [7] and in test [8] was inactive.

Turning to `CCCCCCCCOC(C)=O`, the outcome in test [1], in test [2], in test [3], in test [4], in test [5] and in test [6] was inactive. Besides, the compound was classed as inactive in test [7] and in test [8].

As to `CCCCCCOc1ccc(O)cc1`, the outcome in test [1], in test [2], in test [3], in test [4], in test [5] and in test [6] was inactive. For the same compound, the AC50 in test [7] is 11.3 µM (active); in test [8] it was 47.7 µM (active).

Regarding `C=CC(=O)OCCCCCC`, the call in test [1], in test [2], in test [3], in test [4], in test [5] and in test [6] was inactive. The result in test [7] and in test [8] was inactive.

For `O=C(O)c1cccc(Cl)n1`, the call in test [1], in test [2], in test [3], in test [4], in test [5] and in test [6] was inactive. For the same compound, the result in test [7] and in test [8] was inactive.

As to `Nc1cc([N+](=O)[O-])ccc1C(=O)O`, the result in test [1], in test [2], in test [3], in test [4], in test [5] and in test [6] was inactive. In addition, the AC50 in test [7] was 75 µM (active); in test [8], 71 µM (active).

For the compound `CCC(CC)CO`, the call in test [1], in test [2], in test [3], in test [4], in test [5] and in test [6] was inactive. In addition, the compound was classed as inactive in test [7] and in test [8].

For `CC(=O)CC(C)(C)C1CCCCC1`, the compound was called inactive in test [1], in test [2], in test [3], in test [4], in test [5] and in test [6]. Moreover, the result in test [7] and in test [8] was inactive.

Regarding `CC(O)CNCC(C)O` (stereo not given), the call in test [1], in test [2], in test [3], in test [4], in test [5] and in test [6] was inactive. The compound was classed as inactive in test [7] and in test [8].

As for `O=C(O)c1ccco1`, the result in test [1], in test [2], in test [3], in test [4], in test [5] and in test [6] was inactive. The call in test [7] and in test [8] was inactive.

As for `CC(C)C(=O)c1ccccc1`, the outcome in test [1], in test [2], in test [3], in test [4], in test [5] and in test [6] was inactive. For the same compound, the compound was classed as inactive in test [7] and in test [8].

For the compound `CCCC(O)C(CC)CO` (stereo not given), the call in test [1], in test [2], in test [3], in test [4], in test [5] and in test [6] was inactive. For the same compound, the result in test [7] and in test [8] was inactive.

As to `CC(=O)CCC=C(C)CCC=C(C)C`, the call in test [1], in test [2], in test [3], in test [4], in test [5] and in test [6] was inactive. For the same compound, the call in test [7] and in test [8] was inactive.

Consider `CCC(C)C1CCCCC1=O` (stereo not given), for which the compound was called inactive in test [1], in test [2], in test [3], in test [4], in test [5] and in test [6]. The result in test [7] and in test [8] was inactive.

Consider `N#CCCCC(C#N)CCC#N` (stereo not given), for which the call in test [1], in test [2], in test [3], in test [4], in test [5] and in test [6] was inactive. Further, the call in test [7] and in test [8] was inactive.

In the case of `COc1ccc(C(C)=O)cc1`, the outcome in test [1], in test [2], in test [3], in test [4], in test [5] and in test [6] was inactive. Besides, the compound was called inactive in test [7] and in test [8].

Regarding `CC1=CCC(=C(C)C)CC1`, the compound was called inactive in test [1], in test [2], in test [3], in test [4], in test [5] and in test [6]. In addition, the compound was called inactive in test [7] and in test [8].

With `NCCN1CCNCC1`, the compound was called inactive in test [1], in test [2], in test [3], in test [4], in test [5] and in test [6]. Moreover, the call in test [7] and in test [8] was inactive.

On to `CCCCCCCC1CCCC1=O` (stereo not given), for which the call in test [1], in test [2], in test [3], in test [4], in test [5] and in test [6] was inactive. Also, the compound was classed as inactive in test [7] and in test [8].
